Measurements taken from the supplement of paper PMC13380429.

Assays:
[1] = system: Vero E6 infected with SARS-CoV-2; assay: morphology score (similarity to uninfected cells); higher = more like uninfected cells; settings: 24 h
[2] = system: Vero E6 infected with SARS-CoV-2; assay: SARS-CoV-2 infection rate relative to infected DMSO; higher = more infection, active = 60 or less; settings: 24 h

Compound | morphology score [1] | SARS-CoV-2 infection rate [2]
CCCCOc1cc(C(=O)OCCN(CC)CC)ccc1N [oxybuprocaine] (10 µM) | 0.0894 | 114% (inactive)
CCOc1cc(C(=O)N2CCC(N3CCN(C)CC3)CC2)ccc1Nc1ncc2c(n1)N(C1CCCC1)c1ccccc1C(=O)N2C (10 µM) | -0.264 | 122% (inactive)
O=C(NCc1cccc(O)c1)Nc1nc(-c2ccncc2)cs1 (10 µM) | 0.392 | 97.8% (inactive)
NC[C@@H]1CC[C@@H](N)[C@@H](O[C@H]2[C@H](O)[C@@H](O[C@H]3O[C@H](CO)[C@@H](O)[C@H](N)[C@H]3O)[C@H](N)C[C@@H]2N)O1 [dibekacin] (10 µM) | 0.0218 | 103% (inactive)
CCc1ccc(C2=CC(C)(C)Sc3ccc(C#Cc4ccc(C(=O)O)cc4)cc32)cc1 (10 µM) | -0.0119 | 111% (inactive)
O=C(CCc1ccncc1)NNC(=O)N1Cc2ccccc2Oc2ccc(Cl)cc21 (10 µM) | -0.103 | 108% (inactive)
COc1ccc(OC)c2c(=S)c3ccccc3[nH]c12 (10 µM) | -0.0609 | 106% (inactive)
O=[N+]([O-])/N=C1\NCCN1Cc1ccc(Cl)nc1 [imidacloprid] (10 µM) | 0.114 | 98.5% (inactive)
CCCCNNC(=O)c1ccc(Br)cc1 (0.833333 µM) | -0.294 | 116% (inactive)
C[C@@H](Oc1ccc(Cl)cc1)c1ccnc2ncnn12 (10 µM) | -0.0401 | 112% (inactive)
O=[N+]([O-])c1cnc(Sc2nnc(O)n2-c2ccc3c(c2)OCCO3)s1 (0.833333 µM) | 0.392 | 76.5% (inactive)
O=C1CN2Cc3c(ccc(Cl)c3Cl)N=C2N1 [anagrelide] (10 µM) | 0.142 | 112% (inactive)
N=C(N)NCCN1CCCCCCC1 [guanethidine] (10 µM) | -0.0499 | 109% (inactive)
CN1CCN(C2=Cc3ccccc3Oc3ccc(Cl)cc32)CC1 (10 µM) | 0.217 | 106% (inactive)
CC(=O)c1ccc(S(=O)(=O)NC(=O)NC2CCCCC2)cc1 [acetohexamide] (10 µM) | 0.11 | 100% (inactive)
N#Cc1c[nH]c2c(C(=O)N3CCN(CCc4ccc(F)cc4)CC3)cccc12 [pruvanserin] (10 µM) | 0.117 | 98.5% (inactive)
CC(=O)NCCCOc1ccc(C(=O)N2CCC(N3C(=O)CCc4ccccc43)CC2)cc1 (10 µM) | 0.184 | 102% (inactive)
O=C1C[C@@]2(C(=O)N1)C(=O)N(Cc1ccc(Br)cc1F)C(=O)c1cccn12 [ranirestat] (10 µM) | 0.148 | 94.5% (inactive)
O=C1CCCC(=O)C1C(=O)c1ccc(C(F)(F)F)cc1[N+](=O)[O-] [nitisinone] (10 µM) | 0.0537 | 110% (inactive)
CC(C)(C)C(=O)OCOP(=O)(COCCn1cnc2c(N)ncnc21)OCOC(=O)C(C)(C)C [adefovir-dipivoxil] (10 µM) | -0.117 | 124% (inactive)
O=C(O)CCN(O)C(=O)CCCCCCCCC1CC1 (10 µM) | 0.0952 | 102% (inactive)
COC(c1ccccc1)(c1ccccc1)[C@H](Oc1nc(C)cc(C)n1)C(=O)O [ambrisentan] (10 µM) | -0.0233 | 104% (inactive)
NC(=O)c1ncn([C@@H]2O[C@H](CO)[C@@H](O)[C@H]2O)n1 [ribavirin] (10 µM) | 0.0157 | 97.5% (inactive)
OC[C@H]1O[C@H](O[C@H]2[C@H](O)[C@@H](O)[C@H](O)O[C@@H]2CO)[C@H](O)[C@@H](O)[C@@H]1O [D-(+)-maltose] (10 µM) | 0.129 | 86% (inactive)
N#Cc1ccncn1 [4-pyrimidinecarbonitrile] (10 µM) | 0.0783 | 97% (inactive)
O=C(Nc1c(-c2cccs2)nc2ccccn12)c1ccc(Cl)cc1 (10 µM) | 0.204 | 84% (inactive)
O=C1NC(=S)NC(=O)C1C(=O)Nc1ccccc1 [merbarone] (10 µM) | 0.103 | 99% (inactive)
CCOc1cc(N)c(Cl)cc1C(=O)NCC1CN(Cc2ccc(F)cc2)CCO1 (stereo not given) [mosapride] (10 µM) | 0.33 | 89.5% (inactive)
CC(C(=O)O)c1ccc2c(c1)Cc1ccccc1-2 (stereo not given) [cicloprofen] (10 µM) | -0.0564 | 100% (inactive)
CCOc1cn(-c2ccc(F)cc2C)nc1C(=O)Nc1ccc(Oc2ccnc3cc(OC)c(OC)cc23)c(F)c1 (10 µM) | 0.685 | 110% (inactive)
